Inconclusive results are not listed. Active and inactive are the calls of the source. Calls come from the whole dose curve; as a rule, active = well fitted activation curve with a large enough effect; inconclusive = small, poorly fitted or top-dose-only effect; inactive = no such curve, though single readings can be large or run the other way.
The compounds below were run against Cellular tumor antigen p53 (Homo sapiens) (UniProt P04637) (assay: Primary qHTS for small molecule compounds that upregulate eGFP-tagged delta133p53alpha (in N-terminal) cells. (AID 2060322; note: nearly all actives have a fitted effect of over 75% in size;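 for activation: cells pre-induced with doxycycline then dosed without doxycycline; series mostly up to about 56 µM; 0% = DMSO vehicle and 100% = reference activator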)). Details: NCI-H358 eGFP-delta133p53alpha fluorescence, 24 h; activation: active compounds read high.
Cellular tumor antigen p53 (Homo sapiens), sequence (P04637 whole entry, looked up): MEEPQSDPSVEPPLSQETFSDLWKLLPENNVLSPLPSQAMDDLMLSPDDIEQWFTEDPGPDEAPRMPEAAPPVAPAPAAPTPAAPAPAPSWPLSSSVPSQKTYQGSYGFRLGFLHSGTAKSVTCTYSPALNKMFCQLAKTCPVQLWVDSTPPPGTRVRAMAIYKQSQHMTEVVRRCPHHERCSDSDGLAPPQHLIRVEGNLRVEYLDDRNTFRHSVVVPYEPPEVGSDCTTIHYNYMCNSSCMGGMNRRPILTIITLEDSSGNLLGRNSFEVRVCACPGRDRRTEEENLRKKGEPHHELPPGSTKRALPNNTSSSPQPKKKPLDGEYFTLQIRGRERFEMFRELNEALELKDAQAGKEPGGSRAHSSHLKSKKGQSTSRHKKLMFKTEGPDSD
Outline: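 NCI-H358 cells pre-induced 24 h with 10 ng/ml doxycycline for eGFP-delta133p53alpha, plated dox-free and exposed 24 h at 37C to titrated compounds. Fixed, Hoechst-stained; gated GFP peak intensity by laser scanning cytometry, normalized to DMSO (0%) and 57.5 uM 5-azacytidine (100%).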
With `CC(C)(C)CC(=O)OCC(=O)[C@@]1(O)CC[C@H]2[C@@H]3CCC4=CC(=O)C=C[C@]4(C)[C@H]3[C@@H](O)C[C@@]21C` the activation was -9.21% (inactive).
With `Cc1cc(C)c(NC(=O)CN(CC(=O)O)CC(=O)O)c(C)c1Br` the activation was -11.9% (inactive).
In the case of `CC(C)=CCC/C(C)=C/CO`, the activation was -11.9% (inactive).
In the case of `CCCCCCCCNC(C)C(O)c1ccc(SC(C)C)cc1` (stereo not given), the Potency was 21.9 µM (active).
`O=C(O)CCC(=O)Nc1ccc(S(=O)(=O)Nc2nccs2)cc1` was tested, and the activation was -3.95% (inactive).
In the case of `COc1cc2c(cc1OC)C(C(C(=O)N(CCc1ccc(OC)c(OC)c1OC)CCc1ccc(OC)c(OC)c1OC)c1ccccc1)=NCC2` (stereo not given), the activation was 3.95% (inactive).
With `C[C@H](N)[C@H](O)c1cccc(O)c1` the activation was -7.53% (inactive).
In the case of `CCN1CC(CCN2CCOCC2)C(c2ccccc2)(c2ccccc2)C1=O` (stereo not given), the activation was 5.08% (inactive).
With `Cc1cc(C(C)(C)C)c(O)c(C(C)(C)C)c1` the Potency was 21.9 µM (active).
`COc1ccccc1N1CCN(CCCCNC(=O)c2ccc(-c3ccc(C(C)=O)cc3)cc2)CC1` was tested, and the activation was -10.9% (inactive).
For `CC(C)=CCNc1ncnc2c1ncn2[C@@H]1O[C@H](CO)[C@@H](O)[C@H]1O`, the activation was -20.9% (inactive).
With `Cl/C(=C\n1cncn1)c1ccc(Cl)cc1Cl` the activation was -2.82% (inactive).
In the case of `CN(C)c1cc(NC(=O)CNC(C)(C)C)c(O)c2c1C[C@@H]1C[C@H]3[C@H](N(C)C)C(=O)C(C(N)=O)=C(O)[C@@]3(O)C(=O)C1=C2O`, the activation was -7.92% (inactive).
With `CC[C@@H](CO)NCCN[C@@H](CC)CO` the activation was -10% (inactive).
For `CCCCC(=O)OCC(=O)[C@H]1[C@H](C)C[C@H]2[C@@H]3C[C@H](F)C4=CC(=O)C=C[C@]4(C)[C@@]3(F)[C@@H](O)C[C@@]21C`, the activation was -6.21% (inactive).
For `Cc1cc(-c2ccccc2)nnc1NCCN1CCOCC1`, the activation was 16.4% (inactive).
`O=C(CN1CCNCC1)NC1CCCCC1` was tested, and the activation was 7.53% (inactive).
For `CCC(C(=O)O)c1ccc(N2Cc3ccccc3C2=O)cc1` (stereo not given), the activation was 18.6% (inactive).
In the case of `C#C[C@]1(O)CC[C@@H]2[C@@H]3CCc4cc(O)ccc4[C@H]3CC[C@@]21C`, the activation was 18.7% (inactive).
For `Cc1cc(Nc2cc(N3CCN(C)CC3)nc(C=Cc3ccccc3)n2)n[nH]1`, the activation was 51.8% (inactive).
`CC1(C)S[C@@H]2[C@H](NC(=O)C(c3ccccc3)S(=O)(=O)O)C(=O)N2[C@H]1C(=O)O` (stereo not given in full) was tested, and the activation was -13% (inactive).
For `NC(CSCC(=O)O)C(=O)O` (stereo not given), the activation was -5.08% (inactive).
With `O=C1CC(c2ccc(Cl)cc2)CC(=O)N1` the activation was -11.9% (inactive).
`Nc1nc2ncc(CNc3ccc(C(=O)N[C@@H](CCC(=O)O)C(=O)O)cc3)nc2c(=O)[nH]1` was tested, and the activation was -10% (inactive).
In the case of `COc1ccc2cc1Oc1ccc(cc1)C[C@H]1c3cc(c(OC)cc3CCN1C)Oc1c(OC)c(OC)cc3c1[C@H](C2)N(C)CC3`, the activation was -18.2% (inactive).
For `CCN(CC)CC(=O)Oc1ccc(NC(C)=O)cc1`, the activation was -5.08% (inactive).
With `C[C@H](CCC(=O)O)[C@H]1CC[C@H]2[C@H]3[C@@H](CC[C@]12C)[C@@]1(C)CC[C@@H](O)C[C@H]1C[C@@H]3O` the activation was -8.06% (inactive).
In the case of `CC(=O)N[C@@H]1[C@H](O[C@@H]2c3ccc(c(Cl)c3)Oc3cc4cc(c3O[C@H]3O[C@H](CO)[C@@H](O)[C@H](O)[C@H]3NC(=O)CCCCCCCC(C)C)Oc3ccc(cc3Cl)C[C@H]3NC(=O)[C@H](N)c5ccc(O)c(c5)Oc5cc(O)cc(c5)[C@H](NC3=O)C(=O)N[C@H]4C(=O)N[C@H]3C(=O)N[C@@H]2C(=O)N[C@@H](C(=O)O)c2cc(O)cc(O[C@H]4O[C@H](CO)[C@@H](O)[C@H](O)[C@H]4O)c2-c2cc3ccc2O)O[C@H](CO)[C@@H](O)[C@@H]1O`, the activation was 25.3% (inactive).
`CC[C@]1(O)C[C@H]2CN(CCC3=c4ccccc4=N[C]3[C@@](C(=O)OC)(c3cc4c(cc3OC)N(C)[C@H]3[C@@](O)(C(N)=O)[C@H](O)[C@]5(CC)C=CCN6CC[C@]43[C@@H]65)C2)C1` was tested, and the activation was 31.2% (inactive).
`C=C1C(=O)O[C@H]2[C@@H]1CCC(C)=CCC[C@@]1(C)O[C@@H]21` was tested, and the Potency was 19.3 µM (active).
For `OC[C@H]1O[C@@H](Oc2cc(O)cc(C=Cc3ccc(O)cc3)c2)[C@H](O)[C@@H](O)[C@H]1O`, the activation was 9.98% (inactive).
With `O=c1ccn([C@@H]2O[C@H](CO)[C@H](O)[C@H]2O)c(=O)[nH]1` the activation was 8.95% (inactive).
`CC(C)NCCCC1(C(N)=O)c2ccccc2-c2ccccc21` was tested, and the activation was 4.18% (inactive).
In the case of `Nc1nc(NCc2ccccc2)c2[nH]cnc2n1`, the activation was 6.7% (inactive).
`C/C=C1/[C@H](O[C@@H]2O[C@H](CO)[C@@H](O)[C@H](O)[C@H]2O)OC=C(C(=O)OC)[C@H]1CC(=O)O[C@@H]1O[C@H](CO)[C@@H](O)[C@H](O)[C@H]1O` was tested, and the activation was -32.8% (inactive).
For `CCc1ccc(C(=O)C(C)CN2CCCCC2)cc1` (stereo not given), the activation was -5.86% (inactive).
With `OCC(CO)N[C@H]1C[C@](O)(CO)[C@@H](O)[C@H](O)[C@H]1O` the activation was -11.7% (inactive).
With `CCCCN(CCN(CCCC)C(=O)N1CCOCC1)C(=O)N1CCOCC1` the activation was -21.8% (inactive).
In the case of `COc1ccc(-c2cc(C(F)F)nn2-c2ccc(S(N)(=O)=O)cc2)cc1F`, the activation was -21.8% (inactive).
In the case of `Cc1c(O)cccc1C(=O)N[C@@H](CSc1ccccc1)[C@H](O)CN1C[C@H]2CCCC[C@@H]2C[C@@H]1C(=O)NC(C)(C)C`, the activation was -23% (inactive).

Source: PubChem BioAssay (NCATS)
Potency is the fitted concentration of half-maximal effect.
